Entries with a potency or affinity are not part of this list.
These compounds were tested on Staphylococcus aureus. Details: Concentration 32 ug.mL-1; ASSAY_TEST Inhibition of Bacterial Growth; detection method Absorption (OD600); MEDIA CAMHB; plate type 384well; NBS; CORNING #3640; time 18 hr.

SMILES | Inhibition [%]
Cc1ncc(CNc2ccc(Cl)cc2)c(N)n1 | -1.15
CC(=O)Nc1cc(C(=O)Nc2cc(C(=O)Nc3cc(C(=O)NCCCN(C)C)n(CCC(C)C)c3)n(C)c2)n(C)c1.O=C(O)C(F)(F)F | 9.82
COc1cccc(C(=N)Nc2cc(C(=O)Nc3cc(C(=O)Nc4cc(C(=O)NCCCN5CCOCC5)n(C)c4)n(C)c3)n(C)c2)c1.O=C(O)C(F)(F)F.O=C(O)C(F)(F)F | 26.72
Cc1ncc(Cn2cc(CO)nn2)c(N)n1 | 15.8
CCOC(=O)c1cc(NC(=O)c2cc(NC(=O)c3nc(N)sc3C(C)C)cn2C)cn1C | 29.56
Cc1ncc(Cn2cc(CCCO)nn2)c(N)n1 | 13.2
Cc1ncc(Cn2cc(CCC(=O)O)nn2)c(N)n1.O=C(O)C(F)(F)F | 15.37
Cc1ncc(Cn2cc(CCCN)nn2)c(N)n1.Cl | 14.19
Cn1cc(NC(=O)c2cc(NC(=O)c3sc(N)nc3C(F)(F)F)cn2C)cc1C(=O)NCCN1CCOCC1.O=C(O)C(F)(F)F | 12.04
COc1ccc(/C=C(/C(=O)Nc2cc(C(=O)Nc3cc(C(=O)NCCCN(C)C)n(C)c3)n(C)c2)c2ccc(OC)cc2)cc1.O=C(O)C(F)(F)F | 49.85
COc1cccc(C(=N)Nc2cc(C(=O)Nc3cc(C(=O)Nc4cn(CCCN(C)C)cn4)n(C)c3)n(C)c2)c1.O=C(O)C(F)(F)F.O=C(O)C(F)(F)F | 18.77
Cc1ncc(CNc2ccc(C(F)(F)F)cc2)c(N)n1 | -6.95
Cc1ncc(CNc2ccccc2F)c(N)n1 | 17.82
Cn1cc(NC(=O)c2cc(NC(=O)c3cc(NC(=O)c4ccc(Cl)cc4Cl)cn3C)cn2C)cc1C(=O)NCCN1CCOCC1.O=C(O)C(F)(F)F | 45.87
Cc1ncc(Cn2cc(CCCCO)nn2)c(N)n1 | 1.62
CN(C)CCCNC(=O)c1cc(NC(=O)c2cc(NC(=O)c3ccc(C(=O)O)cc3)cn2C)cn1C.O=C(O)C(F)(F)F | 10.82
Cc1ncc(Cn2cc(CCO)nn2)c(N)n1 | 21.55
CC(=O)N(C(C)=O)c1cc(C(=O)Nc2cc(C(=O)NCCC(=N)N)n(C)c2)n(C)c1.O=C(O)C(F)(F)F | 98.15
Cc1ncc(CNc2ccc(C(C)(C)C)cc2)c(N)n1 | -2.14

What follows are compounds tested on Escherichia coli. Details: Concentration 32 ug.mL-1; ASSAY_TEST Inhibition of Bacterial Growth; detection method Absorption (OD600); MEDIA CAMHB; plate type 384well; NBS; CORNING #3640; time 18 hr.

SMILES | Inhibition [%]
Cn1cc(NC(=O)c2cc(NC(=O)c3ccc(/C=C/c4cccc(F)c4)cc3)cn2C)cc1C(=O)NCCN1CCOCC1.O=C(O)C(F)(F)F | -7.74
CC(C)CCc1sc(NC(=O)c2cc(NC(=O)c3ccc(/C=C/c4cc5ccccc5nc4Cl)cc3)cn2C)nc1C(=O)NCCN1CCOCC1.O=C(O)C(F)(F)F | -19.26
COc1cccc(C(=N)Nc2cc(C(=O)Nc3cc(C(=O)NCCC(=N)N)n(C)c3)n(C)c2)c1.O=C(O)C(F)(F)F.O=C(O)C(F)(F)F | 3.74
COC(=O)c1ccc(C(=O)Nc2cc(C(=O)Nc3cc(C(=O)NCCC(=N)N)n(C)c3)n(C)c2)cc1.O=C(O)C(F)(F)F | -18.97
CC(C)n1cc(NC(=O)c2cc(NC(=O)c3cc(NC=O)cn3C(C)C)cn2C)cc1C(=O)NCCCN(C)C.O=C(O)C(F)(F)F | -12.14
Cc1ncc(CNc2cccc(F)c2)c(N)n1 | 3.54
COc1ccc(CC(=O)Nc2cc(C(=O)Nc3cc(C(=O)Nc4cn(CCCN(C)C)cn4)n(C)c3)n(C)c2)cc1.O=C(O)C(F)(F)F | -5.32
Cn1cc(NC(=O)c2cc(NC(=O)c3sc(N)nc3C(F)(F)F)cn2C)cc1C(=O)NCCC(=N)N.O=C(O)C(F)(F)F | -25.01
Cc1ncc(CNc2ccc(F)cc2)c(N)n1 | -15.16
COc1cccc(/C=C/c2ccc(C(=O)Nc3cc(C(=O)Nc4cc(C(=O)NCCN(C)C)n(C)c4)n(C)c3)cc2)c1.O=C(O)C(F)(F)F | 88.16
CC(=O)Nc1cc(C(=O)Nc2cc(C(=O)Nc3cc(C(=O)NCCCN(C)C)n(C)c3)n(C)c2)n(C)c1.O=C(O)C(F)(F)F | -5.37
Cc1ncc(CNc2ccc(Cl)cc2)c(N)n1 | 2.07
CC(=O)Nc1cc(C(=O)Nc2cc(C(=O)Nc3cc(C(=O)NCCCN(C)C)n(CCC(C)C)c3)n(C)c2)n(C)c1.O=C(O)C(F)(F)F | -19.43
COc1cccc(C(=N)Nc2cc(C(=O)Nc3cc(C(=O)Nc4cc(C(=O)NCCCN5CCOCC5)n(C)c4)n(C)c3)n(C)c2)c1.O=C(O)C(F)(F)F.O=C(O)C(F)(F)F | -6.36
Cc1ncc(Cn2cc(CO)nn2)c(N)n1 | -17.13
CCOC(=O)c1cc(NC(=O)c2cc(NC(=O)c3nc(N)sc3C(C)C)cn2C)cn1C | -5.15
Cc1ncc(Cn2cc(CCCO)nn2)c(N)n1 | -17.2
Cc1ncc(Cn2cc(CCC(=O)O)nn2)c(N)n1.O=C(O)C(F)(F)F | -17.36
Cc1ncc(Cn2cc(CCCN)nn2)c(N)n1.Cl | -28.01
Cn1cc(NC(=O)c2cc(NC(=O)c3sc(N)nc3C(F)(F)F)cn2C)cc1C(=O)NCCN1CCOCC1.O=C(O)C(F)(F)F | -24.64
COc1ccc(/C=C(/C(=O)Nc2cc(C(=O)Nc3cc(C(=O)NCCCN(C)C)n(C)c3)n(C)c2)c2ccc(OC)cc2)cc1.O=C(O)C(F)(F)F | -8.57
COc1cccc(C(=N)Nc2cc(C(=O)Nc3cc(C(=O)Nc4cn(CCCN(C)C)cn4)n(C)c3)n(C)c2)c1.O=C(O)C(F)(F)F.O=C(O)C(F)(F)F | -11.88
Cc1ncc(CNc2ccc(C(F)(F)F)cc2)c(N)n1 | -11.04
Cc1ncc(CNc2ccccc2F)c(N)n1 | -3.65
Cn1cc(NC(=O)c2cc(NC(=O)c3cc(NC(=O)c4ccc(Cl)cc4Cl)cn3C)cn2C)cc1C(=O)NCCN1CCOCC1.O=C(O)C(F)(F)F | -8.53
Cc1ncc(Cn2cc(CCCCO)nn2)c(N)n1 | -20.02
CN(C)CCCNC(=O)c1cc(NC(=O)c2cc(NC(=O)c3ccc(C(=O)O)cc3)cn2C)cn1C.O=C(O)C(F)(F)F | -6.1
Cc1ncc(Cn2cc(CCO)nn2)c(N)n1 | -15.62
CC(=O)N(C(C)=O)c1cc(C(=O)Nc2cc(C(=O)NCCC(=N)N)n(C)c2)n(C)c1.O=C(O)C(F)(F)F | 6.79
Cc1ncc(CNc2ccc(C(C)(C)C)cc2)c(N)n1 | -7.27
